Shown are actives, neighbours in structure and some others; about 3.8% of the full set was active somewhere.
S2 tox = cell viability loss in ATXN counter-screen; S2 cells (HEK-293 line with an ATXN2-luciferase reporter) viability, CellTiter-Fluor protease fluorescence, 24 h; Potency, µM (top dose mostly 56.7 µM), usual class: cytotoxic; 400,000 compounds, 0.49% hits; AID 651635; note: nearly all actives have a fitted effect of over 40% in size
TGFb inhibitor = TGF-b pathway inhibition. HepG2 CAGA-GFP TGF-b/SMAD3 reporter, GFP fluorescence, 18 h; TGF-beta stimulated, 500 pg/mL final. Potency, µM (doses to about 46.1 µM), without a hit: at the top dose activity, negative = inhibition, usual class: inhibitors. 410,000 compounds, 1.2% hits; note: % is set by controls: 0 for no effect and ±100 for the full control effect; nearly all actives have a fitted effect of over 65% in size
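HEPG2 CAGA-GFP reporter cells (1000/well, DMEM with 1% FBS) received compounds, then recombinant TGF-beta at 500 pg/mL final for 18 hours at 37 degrees C. Per-cell GFP summed per well was normalised to unstimulated and stimulated DMSO controls before curve fitting.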
A549 tox = A549 cytotoxicity, counter-screen for Nrf2 inhibitors; A549 ARE-Fluc cells, CellTiter-Fluor viability, 18-24 h; Potency, µM (doses to about 46 µM), without a hit: at the top dose activity change, negative = cytotoxicity, hits mostly inhibitors; 390,000 compounds, 0.16% hits; AID 504648; note: % is set by controls: 0 for no effect and ±100 for the full control effect
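A549 ARE-Fluc cells in 5% FBS OPTI-MEM, 5000 cells/well, rested 2 h then exposed to compounds in concentration-response for 18-24 h at 37 °C. Viability by CellTiter-Fluor fluorescence (Ex 405/Em 525) after 30 min; luciferase luminescence (BugLite, 15 min, RT) read afterwards.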
ATXN2 expr inh = ATXN2 expression inhibition; HEK-293 ATXN2-luciferase reporter, luminescence, 24 h; Potency, µM (series often up to 57 µM), for inactives: at the top dose activity change, negative = inhibition, hits mostly inhibitors; 360,000 compounds, 0.72% hits; AID 1745845; note: % is set by controls: 0 for no effect and ±100 for the full control effect; nearly all actives have a fitted effect of over 55% in size
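qHTS (up to 57 uM final) was run with 24 h compound exposure of reporter cells at 37 °C. Each well was multiplexed: SteadyGlo luminescence measured ATXN2-luciferase expression after a fluorogenic Gly-Phe-AFC viability readout (25 uM final).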
HepG2 tox-1 = HepG2 cytotoxicity, counter-screen for TGF-b inhibitors; HepG2 CAGA-GFP viability, ATP luminescence, 18 h; Potency, µM (series often up to 46.1 µM), for inactives: at the top dose activity change, negative = cytotoxicity, hits mostly cytotoxic; 410,000 compounds, 0.76% hits; AID 588856
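HepG2 CAGA-GFP cells (1000/well, DMEM with 1% FBS) received compound, then TGF-beta at 500 pg/mL final, and were incubated 18 hours at 37 degrees C. Viability was read by CellTiter-Glo luminescence. Media-only wells were set as complete cell-killing and DMSO as no toxicity.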
Nrf2 block = Nrf2 pathway inhibition; AID 504444; A549 ARE-Fluc reporter, luciferase luminescence, 18-24 h; 360,000 compounds, 2.1% hits; Potency, µM (series often up to 46 µM), for inactives: top-dose activity change, negative = inhibition, most hits filed as inhibitors; note: % is set by controls: 0 for no effect and ±100 for the full control effect; nearly all actives have a fitted effect of over 60% in size
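A549 ARE_Fluc cells (5000/well, 5% FBS OPTI-MEM) pre-incubated 2 h, then treated with compounds 18-24 h at 37C/5% CO2 in concentration-response. CellTiter-Fluor viability read first; BugLite luciferase luminescence after 15 min at room temperature gives Nrf2 activity.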
TGFb CAGA inh = confirmation of TGF-b signaling inhibitors in HepG2 reporter cells; shares compounds with TGFb inhibitor; HepG2 CAGA-GFP TGF-b reporter, GFP fluorescence, 18 h; cells stimulated with TGF-beta, 500 pg/mL; Potency, µM (top dose mostly 46.1 µM), inactives show top-dose activity, negative = inhibition, hits mostly inhibitors; 1,600 compounds, 63% hits; AID 720534; note: % is set by controls: 0 for no effect and ±100 for the full control effect; nearly all actives have a fitted effect of over 65% in size
HepG2 tox-2 = toxic to HepG2 cells in TGF-b counterscreen; HepG2 CAGA-GFP viability, ATP luminescence, 18 h; cells stimulated with TGF-beta, 500 pg/mL; 1,600 compounds, 27% hits; Potency, µM (series often up to 46.1 µM), inactives show at the top dose activity, negative = cytotoxicity, usual class: inhibitors; shares compounds with TGFb inhibitor; note: % is set by controls: 0 for no effect and ±100 for the full control effect; nearly all actives have a fitted effect of over 70% in size
CCL64 TGFb inh = TGF-b inhibition, CCL64 orthogonal assay | shares compounds with TGFb inhibitor | CCL64 CAGA-GFP reporter, TGF-b stimulated, GFP fluorescence, 18 h | Potency, µM (series often up to 46.1 µM), for the others: at the top dose activity, negative = inhibition, hits mostly inhibitors | 1,600 compounds, 41% hits; note: nearly all actives have a fitted effect of over 65% in size
TGFb COP inh = TGF-b inhibition validated with COP promoter; shares compounds with TGFb inhibitor; Potency, µM (top dose mostly 46.1 µM), inactives show at the highest dose activity, negative = inhibition, most hits filed as inhibitors; HepG2 COP-GFP TGF-b reporter, GFP fluorescence, 18 h; cells stimulated by added recombinant TGF-beta; 1,600 compounds, 3% hits; note: nearly all actives have a fitted effect of over 70% in size
Starred values were filed as active, the others as inactive; i = inactive; u = inconclusive; x = not tested or not shown. Calls come from the whole dose curve; as a rule, active = well fitted curve in the direction sought with a large enough effect; inconclusive = small, poorly fitted or top-dose-only effect, or another doubt; inactive = no such curve, though single readings can be large; an effect the other way counts as inactive or inconclusive. Potency is the fitted concentration of half-maximal effect.

SMILES | S2 tox | TGFb inhibitor | A549 tox | ATXN2 expr inh | HepG2 tox-1 | Nrf2 block | TGFb CAGA inh | HepG2 tox-2 | CCL64 TGFb inh | TGFb COP inh
CC(=O)O[C@@H]1[C@@H](O)[C@@H](O)[C@H](Oc2c(-c3ccc(O)cc3)oc3c(CC=C(C)C)c(O)cc(O)c3c2=O)O[C@H]1C | u | u | -4% | u | -72% | 3% | x | x | x | x
COc1cccc(N=Nc2c(N)[nH]n3c(=O)c4c(nc23)CCCC4)c1 | u | -24% | u | u | -22% | u | x | x | x | x
COc1ccc(C2c3c(-c4ccccc4O)n[nH]c3C(=O)N2Cc2ccco2)cc1 (centres undefined) | u | u | -2% | -1% | -21% | 12% | x | x | x | x
Cc1cc(C)cc(C(=O)N2CC(=O)Nc3ccccc32)c1 | u | 10µM* | -22% | 4% | -11% | u | 7.3µM* | 7% | 8.2µM* | -3%
COc1ccc(OC)c(NC(=O)NNC(=O)CCCOc2ccc(Cl)cc2C)c1 | i | u | -12% | -21% | -21% | -10% | 16µM* | -11% | 4% | 20%
CCC(C(=O)Oc1c(C(C)C)cccc1C(C)C)c1ccccc1 (centres undefined) | i | u | 13% | 0% | -11% | 9% | u | 9% | 21µM* | -14%
O=C(Cn1ncc2c([nH]c3ccccc32)c1=O)NCc1cccc(Cl)c1 | i | -1% | 7% | 1% | -16% | 8% | x | x | x | x
CCn1c(-c2cc(-c3ccc(C)cc3)nc3ccccc23)n[nH]c1=S | i | 1% | -6% | 11% | 0% | -15% | x | x | x | x
Cc1c(C(=O)Nc2ccc(Oc3ccccc3)cc2)sc2nc3n(c(=O)c12)CCC3 | i | -5% | -20% | -14% | -32% | u | x | x | x | x
Oc1ccc(C[C@H]2CNC(=S)N2CC2CCCN2C[C@H](Cc2ccccc2)N2C[C@H](Cc3ccc(O)cc3)N(CCc3ccccc3)C2=S)cc1 (some centres undefined) | u | 7.9µM* | u | u | 2% | 15µM* | 5.8µM* | u | 9.2µM* | 62%
COc1ccc(C2C(C#N)=C(N)N(Nc3ccccc3)C3=C2C(=O)CC(C)(C)C3)cc1C (centres undefined) | i | 11µM* | -3% | -23% | -1% | u | 21µM* | -25% | u | 21%
O=C(CSCc1ccccc1)N1CCN(Cc2ccc3c(c2)OCO3)CC1 | i | -2% | 18% | 5% | -30% | 16% | x | x | x | x
Cc1ccc(C)c(Cn2c(C(=O)OC(C)C)cc3c2ccn3C)c1 | i | -23% | -1% | -10% | -27% | -18% | x | x | x | x

Assay outcomes from PubChem.
